# Assay results reported in PubChem BioAssay AID1745846 (National Center for Advancing Translational Sciences (NCATS), 2022).
# In all, about 1,400 compounds went through this assay and about 30 (2%) were called active. Inconclusive results (about 15%) are left out. The sample holds actives, similar compounds and a random draw of the others, so the mix is not that of the screen. Unmarked numbers belong to inactive results. Calls follow the shape of the dose curve; as a rule, active = well fitted inhibition curve with a large enough effect; inconclusive = small, poorly fitted or top-dose-only effect; inactive = flat fitted curve, though single readings scatter.
# Experiment: Firefly Luciferase Counterscreen for Inhibitors of ATXN expression
# Conditions: luminescence; series mostly up to 57.5 µM; activity change, negative = inhibition: at the top concentration
# Excerpt: University of Utah School of Medicine, Salt Lake City, Utah
# Spinocerebellar ataxia type 2 (SCA2) is a multisystem neurodegenerative disease caused by a dominantly acting mutation leading to expansion of a polyQ domain in the ataxin-2 protein (ATXN2). SCA2 patients develop progressive ataxia and later lose function in other neuronal systems. Prominent parkinsonian signs develop in some patients. Like many neurodegenerative disorders, no symptomatic or disease-modifying treatments are known.
# The primary objective of the proposed research is to identify compounds inhibiting ATXN2 expression and to test them for efficacy in SCA2 mouse models. We have developed a cell-based assay paired with an in vivo mouse model using identical luciferase expression constructs. This approach takes advantage of an ATXN2-luciferase transgene, with the luciferase gene flanked by the upstream and downstream portions of the ATXN2 gene. Here we describe a 5-7 dose quantitative high thoroughput screen (qHTS) for compounds lowering ATXN2 expression. We screened the NIH Molecular Libraries Small Molecule Repository (MLSMR) and NCGC's mechanistically annotated (MIPE) and drug repurposing (NPC) collections of compounds for lowering expression of an ATXN2-luciferase reporter in HEK-293 cells. The assay is a multiplexed cell viability assay to ensure target reduction in the absence of cytotoxicity. Secondary qHTS assays included a CMV-luciferase reporter expressed in HEK-293 cells as well as a biochemical assay using recombinant luciferase to detect inhibitors of the reporter enzyme. Compounds that inhibit ATXN2 expression but is not cytotoxic were selected for confirmatory and secondary screens.
# PROTOCOL TABLE (as described by Inglese J, Shamu CE and Guy RK. 2007)
# SEQUENCE No. (e.g., 1, 2, 3, etc.); […] (e.g., Cells, Incubation, Reagent, etc.); VALUE; DESCRIPTION.
# 2; Compounds; 23 nL; Kalypsis pintool (Wako USA) equipped with a 1536-well pin head.
# 3; Enzyme; 1 uL; recombinant firefly luciferase (prepared in 50 mM Tris HCl pH7.5, 10 mM MgCl2, 0.05% BSA, 0.01% Tween20) at final concentration of 10 nM. Wells containing buffer only were used as control (set as 100% inhibition when normalizing data).
# 4; Incubation; 10 min; room temperature.
# 5; Detection; Luminescence; Viewlux plate reader (PerkinElmer).
# NOTES (numbers refer to Sequence numbers above)
# 1. Luciferase substrate is added to 1536 well, Greiner white assay plate. Evaporation was prevented by covering assay plates with metal lids containing holes to allow gas diffusion.
# 2. Compounds were added in a dose response manner with the final concentrations of 57, 11.4, 2.28, 0.46, 0.091, 0.018, 0.0037 uM. Vehicle-only plates, with DMSO being pin-transferred to columns 5-48, were inserted uniformly at the beginning and the end of each library to monitor and record any shifts in assay performance.
# 3. Recombinant firefly luciferase (10 nM final concentration) is added to the assay plate.
# 5. End-point luminescence is then measured on the Viewlux (PerkinElmer) imager equipped with a clear emission filter using a 2 sec exposure.
# Inglese J, Shamu CE and Guy RK, Reporting data from high throughput screening of small molecule libraries, Nature Chemical Biology, 2007, 3(8): 438-441. doi.org/10.1038/nchembio0807-438.
# % is scaled to controls: 0 for no effect and ±100 for the full control effect; potency is read from the fitted curve at half-maximal effect.
SMILES,"activity change, negative = inhibition [%]",Potency
CC1CCCN(c2ncnc3c2cnn3-c2ccc(Cl)cc2)C1 (stereo not given),–,0.0891 µM (active)
O=C(CCCOc1ccc(Cl)cc1Cl)N/N=C/c1ccccc1O,-14.6,–
O=C(CSc1n[nH]c(-c2ccccn2)n1)Nc1ccc(F)cc1,-11.7,–
OC[C@@H]1CN(Cc2ccc(-c3ccccc3)cc2)C[C@H](n2cnc3c(Nc4ccccc4)ncnc32)O1,1.15,–
CNC(=O)c1sc(N2N=C3/C(=C/c4ccccc4)CCCC3C2c2ccccc2)nc1C (stereo not given),-2.34,–
Cc1ccc(C2CC(=O)Nc3c2ccc2ccccc32)cc1[N+](=O)[O-] (stereo not given),-4.69,–
O=[N+]([O-])c1cc(Cl)c(O)c2ncccc12,-17.6,–
COC1CC(C)C(OC)c2cc(O)cc(c2O)NC(=O)C(C)=CC=CC(C)C(OC(N)=O)C(C)=CC(C)C1OC (stereo not given),-11.5,–
COc1ccccc1N(CC(=O)N/N=C/c1c(O)ccc2ccccc12)S(C)(=O)=O,-10.5,–
Cc1ccc(N=Nc2ccc(O)c3ncccc23)cc1,3.5,–
C[C@@H]1CN([C@H](C)CO)S(=O)(=O)c2ccc(-c3ccc(C#N)cc3)cc2O[C@H]1CN(C)C(=O)Nc1cc(F)ccc1F,4.48,–
CCC(c1nnnn1C1CCCC1)N(Cc1cccs1)Cc1cc2cc(C)ccc2[nH]c1=O (stereo not given),2.95,–
CC(=O)Nc1cccc(-c2ccnc3c2CC(C)(C(=O)Nc2ccc(Cl)cc2)O3)c1 (stereo not given),-2.94,–
OC(CNCCc1ccccc1)COc1ccc(OCC(O)CNCCc2ccccc2)cc1 (stereo not given),3.74,–
COc1ccccc1/C=C/CN1CCCC(CO)(Cc2cccc(Cl)c2)C1 (stereo not given),2.16,–
CCn1c2ccccc2c2cc(/C=N/NC(=O)c3ccccc3)ccc21,-10,–
Cc1cccn2c(=O)c(/C=C(\C#N)C(N)=O)c(N3CCN(c4cccc(Cl)c4)CC3)nc12,0.85,–
CC(C)n1cnc2c(N(C)c3ccccc3)nc(N(CCN(C)C)Cc3ccccc3)nc21,0.895,–
Cc1cc2oc3cc(NCCC4CCCN4C)ccc3c(=O)c2cc1C (stereo not given),–,10 µM (active)
Oc1c(C(Nc2cccc(C(F)(F)F)c2)c2ccncc2)ccc2cccnc12 (stereo not given),0.225,–
Cc1ccc(C(C)C)c(OCc2ccc(C(=O)N/N=C/c3ccc(O)cc3O)cc2)c1,-15.1,–
CN1CCN(c2ccc(-c3cc(NC=O)c4ncc(-c5ccc(F)c(Cl)c5)n4c3)cc2)CC1,–,15.8 µM (active)
CCOC(=O)c1c(C)sc2c1N(C(=O)CN(CC)CC)c1cc(Cl)ccc1S2,0.238,–
NC(Cc1ccc(F)cc1)c1csc(NC(=O)NC(c2ccccc2)c2ccccc2)n1 (stereo not given),2.44,–
Cc1cc(C(=O)CN2C(=O)c3ccccc3S2(=O)=O)c(C)n1CC1CCCO1 (stereo not given),–,6.31 µM (active)

SMILES,"activity change, negative = inhibition [%]",Potency
O=C(Nc1nc(-c2ccccn2)cs1)c1ccc(F)c(S(=O)(=O)N2CCOCC2)c1,-19.5,–
S=C(Nc1cc(Cl)ccc1Oc1ccccc1)N1CCN(c2ccccn2)CC1,-1.6,–
Oc1ccc(N2CCN(c3ccnc4cc(Cl)ccc34)CC2)cc1,-6.51,–
CCc1sc(C(=O)Nc2nc(-c3ccccn3)cs2)cc1C,–,6.31 µM (active)
CN(C)CCCN(C(=O)c1ccco1)c1nc2ccc(Br)cc2s1,-9.87,–
CN1CCC(N(C)S(=O)(=O)c2ccc(NC(=O)COc3ccc(Br)cc3Cl)cc2)CC1,-14.6,–
CCc1nc2c(OCc3ccc(Cl)cc3)cccn2c1N(C=O)Cc1ccc(OC)cc1,-3.69,–
CC(C)CC(N)c1csc(Nc2ccc(C(=O)N(C)Cc3ccccc3)cn2)n1 (stereo not given),4.85,–
COc1ccc(C(NC(C)=O)c2cc(Cl)c3cccnc3c2O)cc1OC (stereo not given),-18.1,–
Clc1ccc(C[n+]2cc(-c3ccccc3)n3c2CCCCC3)c(Cl)c1,5.15,–
O=C(Nc1nc(-c2ccccc2)cs1)c1ccccc1NS(=O)(=O)c1ccc(F)cc1,–,28.2 µM (active)
CS(=O)(=O)c1ccc(Nc2nc(C(N)Cc3ccc(Cl)cc3)cs2)cc1 (stereo not given),0.635,–
O=C(N/N=C/c1ccc([N+](=O)[O-])s1)c1ccccc1,-19.8,–
O=C(N/N=C(\c1ccccc1)c1ccccn1)c1ccccc1Cl,-10.3,–
CC(=O)Nc1cccc(-c2ccnc3c2CC(C)(C(=O)Nc2cccc(Oc4ccccc4)c2)O3)c1 (stereo not given),-1.45,–
CN1CCC(NC(=O)c2cc(-c3cccc(Br)c3)nc3ccccc23)CC1,-6.79,–
C/C(=N\NC(=O)Cc1ccc(Cl)cc1)c1ccccc1O,-5.39,–
CCc1ccccc1OCC(=O)Nc1nc(-c2cccnc2)cs1,-8.34,–
Cc1cc(NC(c2cccnc2)c2ccc3cccnc3c2O)no1 (stereo not given),-3.83,–
COc1ccc(S(=O)(=O)Nc2ccc(F)cc2)cc1N(C)S(=O)(=O)c1ccc(Cl)cc1,-4.61,–
C[C@@H](CN1C2=NC[C@H](Cc3ccccc3)N2C[C@H]1Cc1ccc(O)cc1)NC(=O)CCC1CCCCC1,1.67,–
O=C(CSc1n[nH]c(-c2ccccn2)n1)Nc1ccccc1,-13.1,–
COc1ccc(Cl)cc1C(Nc1cccnc1)c1ccc2cccnc2c1O (stereo not given),-1.9,–
O=C(NNCc1ccccc1)c1ccccc1,–,10 µM (active)
CC[C@H]1CN2CCc3cc(OC)c(OC)cc3C2C[C@@H]1C[C@H]1NCCc2cc(OC)c(OC)cc21 (stereo not given in full),3.56,–

SMILES,"activity change, negative = inhibition [%]",Potency
CC(=O)NC(=C(Cl)Cl)S(=O)(=O)c1ccccc1,1.35,–
C(=NN1CCCCCC1)c1ccc2ccccc2n1,–,0.1 µM (active)
CC(C)Nc1nc(NCCOc2ccccc2)c2sccc2n1,0.974,–
Cc1ccccc1C(=O)N/N=C/c1ccc([N+](=O)[O-])s1,–,3.55 µM (active)
COc1ccc2oc(/C=C/N(C)C)c(C(=O)c3ccc(Cl)cc3)c2c1,-4.4,–
CCN1CCN(C(c2ccc(C(F)(F)F)cc2)c2ccc3cccnc3c2O)CC1 (stereo not given),-0.327,–
Cc1cc(/C=N/n2c(COc3ccccc3)nc3ccccc3c2=O)c(O)c([N+](=O)[O-])c1,–,15.8 µM (active)
Cn1c2ccccc2c(=O)c2c(=O)n(C3CCCCC3)c(-c3cccs3)nc21,-7.28,–
CC[n+]1c(/C=C/N(C)c2ccccc2)oc2ccc(F)cc21,2.57,–
CCOC(=O)N1CCC(c2cc(=O)n3[nH]c(C)c(-c4ccc(F)cc4)c3n2)CC1,-8.39,–
Cc1nc2ccccc2c(=O)n1/N=C/c1c(O)ccc2oc3c(c12)CCCC3,-0.379,–
CCCCOc1ccc(CSC(=N)N)cc1Cl,-4.4,–
COc1cc(/C=N\NC(=O)CC#N)ccc1OC/C=C/c1ccccc1,-3.57,–
O=C(Nc1nc(-c2ccccn2)cs1)c1ccccc1-n1cnnn1,-18.3,–
COc1ccc(-c2oc3c(OC)c(OC)c(OC)c(O)c3c(=O)c2OC)cc1OC,-3.94,–
O=C(/C=C/c1ccco1)Oc1cc(Br)cc(/C=N/NC(=O)c2ccccc2O)c1,–,12.6 µM (active)
Cc1cc(C)nc(N/N=C2/CCCC/C2=C\c2ccccc2)n1,-3.98,–
Cc1ccc(NC(=O)CN2C(=O)c3ccccc3S2(=O)=O)cc1C,-22.2,–
NC(Cc1ccc(C(F)(F)F)cc1)c1csc(Nc2ccc(C(=O)c3ccccc3)cc2)n1 (stereo not given),0.547,–
CC[n+]1ccccc1/C=C1\Sc2ccc(C)cc2N1C,-0.952,–
COc1ccc(CC(N)c2csc(NC(=O)c3ccccc3OC)n2)cc1 (stereo not given),-15.2,–
COc1cc(/C=C(/C#N)C(=O)NCCc2c[nH]c3ccccc23)ccc1OCc1ccccc1F,1.42,–
COC(=O)Cc1ccc(NC(=S)N2CCN(c3cc(Cl)ccc3C)CC2)cc1,-10.2,–
CCN1C(=O)/C(=C/c2nc3ccccc3c(=O)n2-c2ccccc2)c2ccccc21,0.962,–
c1ccc(CNc2nc(-c3ccccn3)nc3ccccc23)cc1,-7.78,–

SMILES,"activity change, negative = inhibition [%]",Potency
O=C(CCc1ccccc1)NC(c1cccs1)c1cc(Cl)c2cccnc2c1O (stereo not given),-2.15,–
COc1ccc2sc(-c3ccc(SC)cc3)c(-c3ccc(O)cc3)c2c1,2.23,–
Cc1ccc(-c2cn(-c3ccc(OC(F)F)cc3)c3[n+]2CCCCC3)cc1,-0.299,–
COc1ccccc1-c1cc(NC=O)c2ncc(-c3ccc(F)cc3)n2c1,-1.97,–
CN(C)CCCN(C(=O)c1ccc(S(=O)(=O)N(C)Cc2ccccc2)cc1)c1nc2cc3c(cc2s1)OCO3,0.991,–
Cc1ccc(Cl)cc1N1CCN(C(=O)CCS(=O)(=O)c2ccc3c(c2)NC(=O)CO3)CC1,2.23,–
CCc1nc2ccc(C(=O)Nc3cccc(NS(C)(=O)=O)c3)cn2c1N(C)CCCc1ccccc1,-2.96,–
O=C(COc1nsnc1N1CCOCC1)N/N=C/c1ccccc1O,-13.4,–
COc1ccc(CSCC(=O)N/N=C/c2ccccc2O)cc1,-4.55,–
COc1ccccc1-c1cc2nc(-c3ccccc3)cc(N3CCN(C(=O)c4ccco4)CC3)n2n1,-6.68,–
Oc1ccccc1C(Nc1nccs1)c1ccc2cccnc2c1O (stereo not given),-4.63,–
COc1cccc(/C=N/NC(=O)Cn2nc(C)c([N+](=O)[O-])c2C)c1O,-5.2,–
CC1(C(=O)Nc2cnc3ccccc3c2)CCN1C(=O)c1ccccc1CCc1ccccc1 (stereo not given),-1.11,–
O=[N+]([O-])c1ccc(NC(c2ccccc2)c2ccc3cccnc3c2O)cc1 (stereo not given),0.892,–
COc1ccc(-c2cnc3c(NC=O)cc(-c4ccccc4OC)cn23)cc1OC,-3.03,–
Clc1ccc2c(NCc3ccccc3)ccnc2c1,-5.63,–
Cc1c(C(=O)N2c3ccccc3Sc3ccccc32)cccc1[N+](=O)[O-],-0.615,–
Cc1cc(C(=O)N/N=C/c2cc(Br)cc(Br)c2OC(=O)c2cccc(F)c2)n[nH]1,-1.31,–
Cc1sc(NC(=O)c2cc(-c3ccc(Cl)cc3)nc3ccccc23)c(C(N)=O)c1C,–,25.1 µM (active)
CC(=O)NC(c1ccccc1)c1cc(Cl)c2cccnc2c1O (stereo not given),-12.7,–
COc1cccc2c1C1COC3C4CC(C(=O)O)C(C(C2)N13)N4C (stereo not given),2.05,–
NC(=O)c1cccc(-c2ccnc3c2CC(C(=O)Nc2cccc(Oc4ccccc4)c2)O3)c1 (stereo not given),-7.75,–
O=C(CNC(=O)c1ccc(F)cc1)N/N=C/c1cc(Br)ccc1OC(=O)/C=C/c1ccco1,-1.3,–
COc1cc(C(=O)NC(=S)NNC(=O)c2cnccn2)cc(OC)c1OC,-7.31,–
COc1ccc(CC(N)c2csc(NC(=O)c3cccc(OC(F)(F)F)c3)n2)cc1 (stereo not given),-2.7,–
